Data reported in PubChem BioAssay AID1117319 (Southern Research Institute, 2015).
Where “and” joins values, the source holds several entries; their conditions need not be identical. Equal entries are not always repeated. Screen size: about 260,000 compounds; about 1,500 (0.58%) were called active. Roughly 5% stayed inconclusive and do not appear here.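 The calls were made as follows: active = inhibition above a set limit at one or more doses, reproduced on every date tested; inconclusive = results disagree between test dates, or hit never tested in dose response; inactive = the rest.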 Only a sample is shown. Potency and affinity values are given separately.

target: Virion infectivity factor (Human immunodeficiency virus type 1 group M subtype B (isolate BH10)) + Virion infectivity factor (Human immunodeficiency virus type 1 group M subtype B (isolate BRU/LAI)) + Virion infectivity factor (Human immunodeficiency virus type 1 group M subtype B (isolate PCV12)) + Virion infectivity factor (Human immunodeficiency virus type 1 group M subtype B (isolate HXB2)) + DNA dC->dU-editing enzyme APOBEC-3G (Homo sapiens) (UniProt P69720+P69721+P69722+P69723+Q9HC16); test: inhibitors of Vif binding to APOBEC3G peptide, primary screen, biochemical, TR-FRET, GST-Vif 1-94, biotin-A3G peptide, dose response retest (AID 1117319); conditions: active compounds read high;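 also: Vif residues 1-94 fused to GST binding biotinylated APOBEC3G peptide 110-148; 0% = full assay without inhibitor and 100% = GST in place of GST-Vif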

inhibition, inactive:
CCCN(CC(=O)Nc1ccccc1OC)C(=O)Cn1[nH]c(=O)c2ccccc2c1=O -0.74%
O=C(O)/C(=C\c1cccc(F)c1)c1ccc(S(=O)(=O)N2CCCC2)s1 18.6%
O=C(O)/C(=C\c1cccc(O)c1)c1ccc(S(=O)(=O)N2CCCC2)s1 14.8%
CN(CCC#N)C(=O)CC(Cc1ccccc1)C1CCOC(C)(C)C1 (stereo not given) 28.5%
CCCn1cnc2cc(NCc3ccccc3O)ccc21 -2.34%
CCCn1cnc2cc(NCc3ccc(Br)cc3)ccc21 -8.23%
CC(C)n1cnc2cc(NCc3ccccn3)ccc21 14.4%
CCn1cnc2cc(NCc3ccncc3)ccc21 18.7%
CCNC(=S)NCCN1CCCCC1 -5.58%
Cc1cc(C)cc(NC(=O)Cn2cc3c(n2)CCCCC3)c1 0.97%
CC(=O)Nc1ccc(NC(=O)Cn2cc3c(n2)CCCC3)cc1 -2.34%
Cc1cc(C)c2c(N)c(-c3nc4ccccc4[nH]3)sc2n1 1.28%
O=C1CSC(=S)N1c1ccccc1 -4.55%
CCN(CC)c1ccc(N2C(=O)CSC2=S)cc1 -8.43%
Cc1ccc(S(=O)(=O)Nc2cccc(C(=O)N3CCCC3)c2)cc1F 3.33%
O=c1oc2c3c4c(cc2c(C(F)(F)F)c1CCN1CCOCC1)CCCN4CCC3 16.6%
CC(C)c1cc(=O)oc2c3c4c(cc12)CCCN4CCC3 13.8%
N/C(=N\OC(=O)CN1C(=O)c2ccccc2C1=O)c1ccc(Cl)cc1 -10.1%
COc1ccc(N2CCN(C(=O)COC(=O)c3oc4ccc(OC)cc4c3C)CC2)cc1 1.73%
COc1ccc(NC(=O)C(NC(C)=O)C(=O)NCc2ccccc2)cc1 (stereo not given) 2.8%
O=C(Nc1ccn(-c2ccccc2)n1)c1ccc(Cl)cc1 -12.3%
CC(=O)Nc1ccn(-c2ccccc2)n1 15.9%
COc1ccc(S(=O)(=O)N(CC(=O)NCc2ccco2)C2CCCCC2)cc1OC 24%
COC(=O)c1cc([N+](=O)[O-])c(C)c(C)n1 -2.89%
CCN1CCc2c(C#N)c(N3CCOCC3)nc(NCc3ccccc3)c2C1 13.6%
CCN1CCc2c(C#N)c(N3CCCCC3)nc(NCc3ccccc3)c2C1 25.2%
CCCc1c(C)[nH]c2ccccc2c1=O 6.62%
CC1=NN(c2ccc(Cl)c(C(=O)O)c2)C(=O)/C1=C\c1ccc(-c2ccc(C(=O)O)cc2)o1 1.61%
CC1=NN(c2cccc(C(=O)O)c2)C(=O)/C1=C\C=C/c1ccccc1 29.5%
CC1=NN(c2ccc(C)cc2)C(=O)/C1=C\C=C\c1ccccc1 -3.38%
CC1=NN(c2ccc(Cl)c(C(=O)O)c2)C(=O)C1 29.9%
O=C(CSc1nnc(CCCO)n1-c1ccccc1)Nc1nccs1 -0.69%
CCOc1cc(CNCCO)cc(Br)c1OCc1ccc(Cl)cc1 -0.39%
Nc1cc(=O)nc(SCC(=O)Nc2ccccc2Cl)n1-c1ccccc1 -1.2%
Cc1ncsc1CCSc1nc2ccccc2c(=O)n1C -1.02%
COc1cc(OC)cc(C(=O)Nc2cccnc2)c1 7.36%
COc1ccc(S(=O)CC(=O)Nc2ccccc2Cl)cc1 (stereo not given) -2.59%
CCN(CC)c1ccc(C=Nc2ccccc2)c(O)c1 29.3%
CCN(CC)c1ccc(C=Nc2ccccc2C)c(O)c1 -5.2%
CCN(CC)c1ccc(C=Nc2ccc(C#N)cc2)c(O)c1 -0.77%
CCN(CC)c1ccc(C=Nc2cc(C)cc(C)c2)c(O)c1 9.03%
COc1nnc(-c2ccc(C)c(S(=O)(=O)NC(C)C)c2)c2ccccc12 -9.93%
COc1ccc(C2=NC(CO)(CO)CO2)cc1 -8.98%
O=C(Nc1ccc(S(=O)(=O)N2CCCC2)cc1)c1cc(=O)c2ccccc2o1 -4.62%
CN(C)CC(=O)N1c2ccccc2Sc2ccc(Cl)cc21 3.03%
O=C(CN1CCCc2ccccc21)NCCc1ccc(Cl)cc1 32.1%
COc1ccc(CCNC(=O)CN2CCOc3ccccc32)cc1OC 2.79%
NC1=CC(=O)C(=O)c2ccccc21 6.05%
O=C1C=C(Nc2ccccc2)c2ccccc2C1=O 2.25%
COc1cc(-c2nnc(NC(=O)CS(=O)(=O)c3ccc(C)cc3)o2)cc(OC)c1OC -0.69%
COc1cc(NC(=O)CS(=O)(=O)c2ccccc2)cc(OC)c1OC -4.34%
O=[N+]([O-])c1cccnc1N1CCN(c2ccc(F)cc2)CC1 -1.42%
COCCCC1CCN(Cc2cn[nH]c2-c2cc(OC)c(OC)c(OC)c2)CC1 -14.3%
O=C(O)c1cccc(N/N=C/c2ccc(OC(F)(F)F)cc2)c1 0.25%
COC(=O)c1ccc(COc2ccccc2/C=N/Nc2cccc(C(=O)O)c2)cc1 9.8%
O=C(O)c1cccc(N/N=C/c2ccc(-c3ccccc3)cc2)c1 6.67%
CSc1ccc(/C=N/Nc2ccc(Cl)c(C(=O)O)c2)cc1 14.3%
CN(C)S(=O)(=O)N1CCc2ccccc21 28.1%
Cc1cc(OCCn2cnc3ccccc3c2=O)ccc1[N+](=O)[O-] 3.47%
CCc1ccc(S(=O)(=O)ON2C(=O)c3ccccc3C2=O)cc1 5.83%
COc1ccc(S(=O)(=O)/N=C2/C=CC(=O)C(C)=C2C)cc1 9.79%
O=S(=O)(N=C1C=CC(=NS(=O)(=O)c2ccccc2)c2ccccc21)c1ccccc1 14.1%
CCc1ccc(S(=O)(=O)/N=C2\C=C(NS(=O)(=O)c3ccccc3)C(=O)c3ccccc32)cc1 16%
Cc1ccc(CNC(=O)CSc2nc(N3CCCCC3)nc(N3CCCCC3)n2)cc1 4.78%
COc1ccc(Nc2nc(OC)nc(N3CCOCC3)n2)cc1 -3.38%
CC1=C(C(=O)OC2CCCCC2)C(c2cccs2)n2c(nc3ccccc32)N1 (stereo not given) -7.41%
CN1CCc2ccccc2C1C1CCNCC1 (stereo not given) 25.2%
CN1CCc2cc3c(c4c2[C@H]1[C@H](O)c1ccccc1-4)OCO3 9.65%
CCN(CC)CCn1c2c(c(SCC(=O)NCc3ccccc3)nc1=O)CCCC2 6.08%
O=C(NCCCN1CCN(CCCNC(=O)c2cccc([N+](=O)[O-])c2)CC1)c1cccc([N+](=O)[O-])c1 1.34%
Cc1nn(C)cc1/C=N/NC(=S)Nc1ccccc1 0.96%
C/C(N)=C(/C#N)C(=O)CSc1n[nH]c(-c2ccccc2Br)n1 10.4% and -7.5%
CCOC(=O)c1ccccc1NC(=O)[C@@H]1CCCN1C(=O)OC(C)(C)C 3.12%
CCN1C(=O)c2ccc(C(=O)NCc3ccc4c(c3)OCO4)cc2C1=O -10.4%
Cc1cc(C(F)(F)F)n2ncc(C(=O)O)c2n1 -3.78%
Cc1cc(C(F)(F)F)n2nc(C)c(-c3ccc(Cl)cc3)c2n1 -0.47%
CC(C)(C)C1=NN=C2c3ccccc3C(=O)C21 (stereo not given) 6.1%
COCOCCn1cc(CN2CCS(=O)(=O)N(Cc3ccc(-c4ccc(Cl)cc4)cc3)C(C)C2=O)nn1 (stereo not given) 1.6%
CCOC(=O)c1cc(C)n(-c2c(C)n(C)n(-c3ccccc3)c2=O)c1C 2.99%
Cc1cc(C(=O)CC#N)c(C)n1-c1c(C)n(C)n(-c2ccccc2)c1=O 3.73%
Cc1onc(-c2ccccc2Cl)c1C(=O)O/N=C(\N)c1ccccc1 -3.35%
COc1ccc2c(=O)c3c(=O)n(Cc4ccco4)c(-c4ccco4)nc3oc2c1 6.47%
COc1ccc2c(=O)c3c(=O)n(Cc4ccco4)c(-c4ccc(C)cc4)nc3oc2c1 -32.5%
COc1ccc2c(=O)c3c(=O)n(Cc4ccco4)c(C(C)C)nc3oc2c1 -5.33%
COc1ccc2c(=O)c3c(=O)n(Cc4ccco4)c(-c4ccccc4)nc3oc2c1 -5.44%
O=C(O)CCS(=O)(=O)Cc1ccccc1Cl 3.96%
CC(C)OC(=O)C1C(=O)CC(C)(O)C(C(=O)OC(C)C)C1c1ccccc1 (stereo not given) -5.49%
O=C(N/N=C/c1c[nH]c2ccccc12)c1ccc([N+](=O)[O-])cc1Cl 2.78%
CCCCC(=O)NC(=S)Nc1ccccc1N1CCCCC1 1.96%
Cc1nc(SCC(=O)c2ccc(F)c(F)c2)[nH]c(=O)c1Oc1ccc(F)cc1 -1.47%
COc1cc(C2C(C(=O)c3ccc(C)o3)=C(O)C(=O)N2c2cc(C)on2)cc(Br)c1O (stereo not given) 19.3%
Cc1cc(N2C(=O)C(O)=C(C(=O)c3ccco3)C2c2ccc(O)cc2)no1 (stereo not given) -5.88%
COC(=O)c1ccc(COc2nc(C)cc(C)c2C#N)o1 2.74%
CCN(CC)S(=O)(=O)c1ccc(N2CCOCC2)c(NC(=O)CCC2CCCCC2)c1 -9.59%
O=C(O)c1ccccc1C(=O)N1CCN(c2ccccc2)CC1 3.73%
O=C(CCSc1ccccc1)N1CCN(c2ccccc2)CC1 -3.65%
CCn1c(SCC(=O)N2CCN(c3ccccc3)CC2)nnc1-c1ccoc1C 7.37%
O=C(c1ccccc1C(=O)N1CCN(c2ccccc2)CC1)N1CCN(c2ccccc2)CC1 3.97%
Cc1occc1-c1nnc(SCC(=O)N2CCN(c3ccc(F)cc3)CC2)n1C 8.11%
COc1ccc(N2CCN(C(=O)CSc3ccccc3)CC2)cc1 30.3%
